# Test results reported in PubChem BioAssay.
# Activity calls are given as the source filed them. Unless noted, how the calls were made is not given here.
# Columns and labels:
# [1] = test system: Wnt5a (protein binding on small-molecule microarray); assay: Wnt5a binders on small-molecule microarray, primary screen, biophysical, 635/667 nm fluorescence (AID 1142); conditions: 635 nm fluorescence, higher = more signal;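 further: fluorescence read at 667 nm with signal to noise per printed feature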
# [2] = cell viability in Huh7 cells, primary screen, cytotoxicity control for HCV replication inhibitor project, CellTiter-Glo luminescence, basal, 48 h (AID 1143); conditions: Huh7 HCV replicon, higher = more signal, called active from +8 up or from −8 down;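 further: Huh7 hepatoma cells carrying a hepatitis C replication reporter with no stimulus; test concentration not given here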
# [3] = P. aeruginosa biofilm formation inhibitors, primary screen, PAO1 strain, BacTiter-Glo luminescence, LB-PBS (AID 1144); conditions: 12 h, higher = more signal
# [4] = CREB reporter modulators without forskolin, primary screen, cell-based, PC12, CRE-LacZ reporter, unstimulated (AID 1145); conditions: no forskolin, luminescence, 4.5 h, higher = more signal, called active from +8 up or from −8 down
# [5] = CREB reporter modulators under forskolin, primary screen, cell-based, PC12, CRE-LacZ reporter, forskolin-stimulated (AID 1146); conditions: luminescence, 4.5 h, higher = more signal, called active from +8 up or from −8 down;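 further: PC12 cells with 6xCRE LacZ reporter stimulated by forskolin 10 µM; beta-galactosidase reporter signal reflecting CREB driven transcription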
# [6] = biological target: Streptavidin (Streptomyces avidinii) (UniProt P22629); assay: streptavidin binders on small-molecule microarray, primary screen, artefact control for SMM compound annotation, biophysical, 635/667 nm fluorescence (AID 1147); conditions: streptavidin binding, higher = more signal;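 further: signal reflects streptavidin binding to arrayed compounds as a control protein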
# [7] = small-molecule binders of probe aInhba, primary screen, biochemical, small-molecule microarray, 635/667 nm fluorescence (AID 1148); conditions: higher = more signal;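 further: score merges 667nm spot fluorescence with signal-to-noise for antibody binding to printed compounds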
# [8] = biological target: Torsin-1A (Homo sapiens) (UniProt O14656); assay: torsin A binders from cell lysate, primary screen, small-molecule microarray, wild-type, 635/667 nm (AID 1149); conditions: COS7 hTOR1A-WT lysate, 635 nm fluorescence, higher = more signal
# [9] = biological target: Torsin-1A (Homo sapiens) (UniProt O14656); assay: small-molecule binders of mutant TOR1A in lysate, primary screen, cell lysate, small-molecule microarray, COS7 lysate, 635/667 nm fluorescence (AID 1150); conditions: COS7 hTOR1A mutant lysate, 635 nm fluorescence, higher = more signal;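 further: score pools 667 nm emission and signal to noise measuring lysate protein binding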
# [10] = test system: Sonic hedgehog protein (Shh); assay: small-molecule binders of Shh protein, primary screen, biochemical, small-molecule microarray, 635/667 nm fluorescence (AID 1151); conditions: small-molecule microarray binding, 635 nm fluorescence; higher = more signal;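 further: Shh protein binding to compounds spotted on small-molecule microarray slides; score combines spot fluorescence intensity with signal-to-noise across triplicate slides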
# [11] = E. coli DRC41 culture turbidity changes, primary screen, E. coli filamentation inducer project, strain DRC41, OD650, 48 h (AID 1152);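 further: E. coli MC1000 strain DRC41 lacking acrAB efflux pump and sulA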; conditions: E. coli DRC41 (acrAB sulA), higher = more signal, called active from +8 up or from −8 down
# [12] = small-molecule binders of probe aLefty1, primary screen, biochemical, small-molecule microarray, 635/667 nm fluorescence (AID 1153); conditions: higher = more signal;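 further: score merges spot fluorescence with signal-to-noise ratio from the scanned slide images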
# [13] = PSAC antagonists in infected red cells, primary screen, cell-based, P. falciparum Indochina, OD700, 1 h (AID 1154); conditions: P. falciparum Indochina infected RBC osmotic lysis, higher = more signal, called active from +8 up or from −8 down
# [14] = PSAC antagonists in infected red cells, primary screen, cell-based, P. falciparum Indochina, OD700, 2 h (AID 1155);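 further: lysis reports solute entry through the parasite surface anion channel PSAC; channel blockers reduce lysis of infected cells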; conditions: P. falciparum Indochina infected erythrocytes, osmotic lysis OD700; higher = more signal, called active from +8 up or from −8 down
# [15] = osmotic lysis modulators in infected erythrocytes, primary screen, PSAC antagonist project, cell-based, P. falciparum Indochina, OD700, 3 h (AID 1156); conditions: higher = more signal, called active from +8 up or from −8 down
# [16] = PSAC antagonists in infected red cells, primary screen, cell-based, P. falciparum Indochina, OD700, 18 h (AID 1157); conditions: P. falciparum Indochina infected erythrocytes, osmotic lysis OD700, 18 h; higher = more signal, called active from +8 up or from −8 down
# [17] = modulators of S6 phosphorylation in cells, primary screen, cell-based, A549, cytoblot, luminescence, serum-stimulated (AID 1158); conditions: A549 phospho-S6 cytoblot, 5 h, higher = more signal;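 further: serum-stimulated A549 lung adenocarcinoma cells; signal is phosphorylated S6 detected by cytoblot immunostaining with HRP secondary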
# [18] = biological target: NADPH oxidase 2 (Homo sapiens) (UniProt P04839); assay: NOX2-dependent H2O2 signal modulators, primary screen, NOX inhibitor project, cell-based, HEK293-NOX2, PMA-stimulated, Amplex Red fluorescence (AID 1159); conditions: 45 min, higher = more signal, called active from +8 up or from −8 down; further: test concentration not given here
# [19] = biological target: NADPH oxidase 4 (Homo sapiens) (UniProt Q9NPH5); assay: NOX4-dependent H2O2 signal modulators, primary screen, NOX inhibitor project, cell-based, HEK293-NOX4, tetracycline-induced, Amplex Red fluorescence (AID 1160); conditions: 45 min, higher = more signal, called active from +8 up or from −8 down
# [20] = biological target: NADPH oxidase 5 (Homo sapiens) (UniProt Q96PH1); assay: NOX5-dependent H2O2 signal modulators, primary screen, NOX inhibitor project, cell-based, HEK293-NOX5, Amplex Red fluorescence (AID 1161); conditions: HEK293-NOX5, ionomycin, 45 min, higher = more signal
# Chain of NADPH oxidase 5 (Homo sapiens) (Q96PH1 whole entry, looked up): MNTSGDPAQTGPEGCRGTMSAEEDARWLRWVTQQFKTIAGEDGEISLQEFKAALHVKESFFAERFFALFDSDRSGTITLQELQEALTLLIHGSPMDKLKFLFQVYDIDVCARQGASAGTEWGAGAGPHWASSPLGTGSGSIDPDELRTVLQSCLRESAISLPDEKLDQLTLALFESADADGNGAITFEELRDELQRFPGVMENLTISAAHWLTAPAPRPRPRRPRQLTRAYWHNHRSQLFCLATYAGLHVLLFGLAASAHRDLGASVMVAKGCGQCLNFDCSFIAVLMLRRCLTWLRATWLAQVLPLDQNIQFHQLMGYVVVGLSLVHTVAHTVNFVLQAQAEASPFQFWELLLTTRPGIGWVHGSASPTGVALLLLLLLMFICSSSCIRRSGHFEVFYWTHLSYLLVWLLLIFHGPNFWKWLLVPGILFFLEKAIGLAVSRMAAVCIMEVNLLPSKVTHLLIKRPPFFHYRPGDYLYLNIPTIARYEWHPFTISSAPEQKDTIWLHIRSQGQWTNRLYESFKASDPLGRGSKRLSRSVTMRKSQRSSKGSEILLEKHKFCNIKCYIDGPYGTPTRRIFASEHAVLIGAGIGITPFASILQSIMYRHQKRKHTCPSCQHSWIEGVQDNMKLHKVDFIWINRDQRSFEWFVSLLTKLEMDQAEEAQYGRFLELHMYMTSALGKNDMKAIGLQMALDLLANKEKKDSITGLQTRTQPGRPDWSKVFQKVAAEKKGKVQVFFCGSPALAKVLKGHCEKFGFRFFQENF
# Chain of Streptavidin (Streptomyces avidinii) (P22629 whole entry, looked up): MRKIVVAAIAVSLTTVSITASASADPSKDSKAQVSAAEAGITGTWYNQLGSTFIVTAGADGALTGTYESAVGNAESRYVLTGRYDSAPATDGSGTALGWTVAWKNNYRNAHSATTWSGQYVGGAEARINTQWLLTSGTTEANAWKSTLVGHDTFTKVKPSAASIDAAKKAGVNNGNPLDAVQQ
# Chain of Torsin-1A (Homo sapiens) (O14656 whole entry, looked up): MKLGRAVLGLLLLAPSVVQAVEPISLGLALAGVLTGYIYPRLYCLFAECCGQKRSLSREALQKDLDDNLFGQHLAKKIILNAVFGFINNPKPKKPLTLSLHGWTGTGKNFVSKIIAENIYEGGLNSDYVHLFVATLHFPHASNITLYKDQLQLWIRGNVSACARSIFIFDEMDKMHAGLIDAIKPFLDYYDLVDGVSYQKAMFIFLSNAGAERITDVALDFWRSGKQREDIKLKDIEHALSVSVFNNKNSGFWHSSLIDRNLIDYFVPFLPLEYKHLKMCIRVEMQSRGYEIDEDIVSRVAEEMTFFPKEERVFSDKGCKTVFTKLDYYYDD
# Chain of NADPH oxidase 2 (Homo sapiens) (P04839 whole entry, looked up): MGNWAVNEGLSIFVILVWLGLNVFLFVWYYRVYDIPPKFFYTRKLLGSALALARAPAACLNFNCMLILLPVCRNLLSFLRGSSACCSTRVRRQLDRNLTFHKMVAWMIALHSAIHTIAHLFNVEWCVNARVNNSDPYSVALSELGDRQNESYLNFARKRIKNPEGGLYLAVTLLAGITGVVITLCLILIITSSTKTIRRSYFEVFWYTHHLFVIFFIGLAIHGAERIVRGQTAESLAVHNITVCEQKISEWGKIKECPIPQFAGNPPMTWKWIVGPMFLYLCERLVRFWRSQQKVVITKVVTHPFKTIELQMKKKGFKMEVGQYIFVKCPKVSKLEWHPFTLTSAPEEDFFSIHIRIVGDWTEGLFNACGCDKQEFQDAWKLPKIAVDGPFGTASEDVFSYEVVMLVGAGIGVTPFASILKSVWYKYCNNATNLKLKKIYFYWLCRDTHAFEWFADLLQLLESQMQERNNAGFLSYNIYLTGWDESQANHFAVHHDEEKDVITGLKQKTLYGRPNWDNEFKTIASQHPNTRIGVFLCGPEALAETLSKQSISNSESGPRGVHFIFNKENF
# Chain of NADPH oxidase 4 (Homo sapiens) (Q9NPH5 whole entry, looked up): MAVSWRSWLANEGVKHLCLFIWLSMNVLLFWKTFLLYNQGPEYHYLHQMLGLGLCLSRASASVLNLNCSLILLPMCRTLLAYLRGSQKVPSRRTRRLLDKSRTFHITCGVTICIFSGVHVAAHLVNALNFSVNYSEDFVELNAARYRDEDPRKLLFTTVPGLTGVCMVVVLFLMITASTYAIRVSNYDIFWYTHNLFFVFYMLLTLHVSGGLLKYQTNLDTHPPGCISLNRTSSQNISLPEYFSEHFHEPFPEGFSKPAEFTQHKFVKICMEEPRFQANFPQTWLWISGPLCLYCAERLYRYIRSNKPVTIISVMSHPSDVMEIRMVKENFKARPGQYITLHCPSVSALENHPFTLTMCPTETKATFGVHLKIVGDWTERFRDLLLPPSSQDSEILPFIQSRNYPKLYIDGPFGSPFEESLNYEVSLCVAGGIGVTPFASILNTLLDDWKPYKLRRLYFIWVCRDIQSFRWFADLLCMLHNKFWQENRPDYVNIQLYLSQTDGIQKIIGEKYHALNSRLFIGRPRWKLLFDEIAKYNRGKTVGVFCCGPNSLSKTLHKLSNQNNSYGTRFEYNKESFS
SMILES,composite z-score [1],z-score [2],z-score [3],z-score [4],z-score [5],composite z-score [6],composite z-score [7],composite z-score [8],composite z-score [9],composite z-score [10],z-score [11],composite z-score [12],z-score [13],z-score [14],z-score [15],z-score [16],z-score [17],z-score [18],z-score [19],z-score [20]
CC1(C)[C@@H]2CC(C(O)C3C=CC4C(=O)N(c5ccccc5)C(=O)C4N3Nc3ccccc3)=C[C@H]1C2 (stereo not given in full),0.0836,0.355 (inactive),-0.959 (inactive),1 (inactive),0.874 (inactive),0.595,0.571,-0.37,-0.233,-0.385,-1.16 (inactive),-0.012,4.78 (inactive),0.741 (inactive),-0.343 (inactive),1.29 (inactive),-1.04,-1.47 (inactive),-2.94 (inactive),-3.08
Cc1ccc(S[C@]2(C(=O)NCCN3CCOCC3)CC(=O)N(Cc3ccccc3Cl)[C@@H]2c2ccc(CO)cc2)cc1,-0.0036,-2.93 (inactive),-1.98 (inactive),0.441 (inactive),1.1 (inactive),-0.625,-0.255,-2.16,0.269,-0.143,0.59 (inactive),0.0402,2.62 (inactive),0.43 (inactive),1.94 (inactive),0.524 (inactive),0.413,-2.29 (inactive),-1.85 (inactive),-2.89
COC(=O)[C@@]1(Cc2ccc(F)cc2)[C@H]2c3cc(C(=O)N(C)C)n(CC4CC4)c3C[C@H]2CN1C(=O)c1ccccc1,1.96,-2.68 (inactive),0.163 (inactive),1.54 (inactive),0.581 (inactive),1.79,1.56,-0.532,0.224,-1.04,-0.98 (inactive),2.06,3.33 (inactive),1.15 (inactive),1.07 (inactive),1.4 (inactive),-0.884,-0.0955 (inactive),0.281 (inactive),0.873
COCC(=C=CC[C@H](O)c1ccccc1OCCO)C[C@H](O)c1cc(Cl)cc(Cl)c1O,0.626,-8.22 (active),0.421 (inactive),24.4 (active),-0.753 (inactive),0.423,-0.0877,-0.256,1.72,1.37,-0.381 (inactive),0.233,7.9 (inactive),8.65 (active),-9.18 (active),3.52 (inactive),-0.539,-5.19 (inactive),-2.45 (inactive),-3.1
COc1cc2c(cc1OC)CN(C(=O)[C@@H]1[C@H]3C(=O)O[C@H](c4ccccc4)[C@H](c4ccccc4)N3[C@H](c3ccc(O)cc3)[C@@]13C(=O)Nc1ccc(C#CC4(O)CCCCCC4)cc13)CC2,0.382,-0.292 (inactive),-0.37 (inactive),-0.168 (inactive),-0.65 (inactive),1.06,-0.287,0.287,0.787,1.91,0.384 (inactive),-0.771,0.794 (inactive),0.657 (inactive),0.87 (inactive),0.442 (inactive),0.137,1.65 (inactive),0.744 (inactive),0.479
CCOC(=O)C[C@H]1[C@H](OC(=O)c2cc3ccccc3oc2=O)[C@@H](NC(=O)Cc2ccc(OC)cc2)c2cc(OCCCO)ccc2N1C(=O)c1ccccc1,0.0687,-3.21 (inactive),-0.797 (inactive),4.1 (inactive),-0.27 (inactive),0.308,0.0713,0.388,0.804,0.189,0.386 (inactive),0.0942,0.743 (inactive),-1.44 (inactive),0.776 (inactive),-2.76 (inactive),1.03,-0.569 (inactive),-0.523 (inactive),-0.286
CC(C)(C)OC(=O)CC[C@@]12N=C(c3ccc(OCCCO)cc3)O[C@@H]1c1ccccc1N(CCS(=O)(=O)c1ccccc1)C2=O,0.251,-3.45 (inactive),0.114 (inactive),-0.389 (inactive),-1.71 (inactive),0.901,0.0737,-0.0101,0.537,1.27,0.864 (inactive),0.334,30.9 (active),27.6 (active),3.49 (inactive),8.22 (active),1.84,-0.619 (inactive),0.801 (inactive),-2.14
CN(C)CCCCCCNC(=O)[C@@H]1C[C@@H]2C(=O)N[C@@H](CCCCN)C(=O)N2[C@@H]1c1cccc(OCCO)c1,1.97,-0.598 (inactive),-1.19 (inactive),-0.268 (inactive),-0.199 (inactive),3.03,1.57,3.29,3.11,1.92,-0.374 (inactive),2.74,1.59 (inactive),-0.644 (inactive),0.0026 (inactive),-2.47 (inactive),1.51,0.853 (inactive),0.7 (inactive),1.95
CC(C)N1C(=O)c2ccccc2[C@](C)(C(=O)NCc2ccccc2)[C@@H]1c1ccc(CO)cc1,-0.111,-0.139 (inactive),0.261 (inactive),0.558 (inactive),-0.074 (inactive),-0.558,-0.154,1.3,-0.119,-0.0391,-0.884 (inactive),-0.101,1.53 (inactive),0.349 (inactive),0.24 (inactive),0.645 (inactive),0.0331,-0.291 (inactive),-0.0216 (inactive),-0.54
